# According to PubChem BioAssay (EPA / NIEHS):
# “And” between values parts separate entries of the source, which are not always exact repeats. Equal entries are not always repeated. Records with an inconclusive call do not appear. The source holds several records for some structures; these can differ, active in one and inactive in another. The source made the active and inactive calls. The calls were made as follows: active = hit-call score of the fitted dose curve at least 0.9, where 1 is the maximum; inconclusive = response in the unintended direction; inactive = score below 0.9.
# How the values were obtained:
# [1] = Tanguay_ZF_120hpf_ActivityScore_legacy: (Legacy) Oregon State University Tanguay Lab 120 Hour Post-fertilization zebrafish Assay Score for Activity (AID 2283742);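 as to AC50: dechorionated Tropical 5D wild-type zebrafish embryos held singly per well; static exposure from 6 hpf until 120 hpf at 28 °C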
# Procedure, shortened: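 In this whole-embryo screen, dechorionated zebrafish were exposed from 6 hpf until 120 hpf at 28C under a 0.64% DMSO vehicle. Developmental malformations and death were recorded by brightfield microscopy as binary endpoints.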
# [2] = ACEA_AR_agonist_AUC_viability: ACEA Biosciences xCELLigence Real-Time Cell Analysis on Androgen Receptor Agonism for Viability (AID 2283775);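 as to AC50: viability read 80 hours after compound addition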
# Procedure, shortened: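 22Rv1 cells; impedance growth kinetics; 8-pt 1:4 dilutions from 100 uM top final, ≤0.5% DMSO; n = 2; 80 h read; AUC viability, loss-of-signal vs DMSO.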
# [3] = ACEA_AR_antagonist_AUC_viability: ACEA Biosciences xCELLigence Real-Time Cell Analysis on Androgen Receptor Antagonism for Viability (AID 2283776);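 also: area under impedance growth curve at 80 h after dosing as viability; hits lower the growth signal relative to DMSO meaning cytotoxicity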
# Procedure, shortened: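 22Rv1 human prostate cancer cells were seeded on electrode plates, monitored overnight, then exposed to eight 1:4 dilutions from 100 uM final. Impedance-based growth kinetics at 80 h gave an AUC viability endpoint normalized to DMSO.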
# [4] = ACEA_ER_AUC_viability: ACEA Biosciences xCELLigence Real-Time Cell Analysis on Estrogen Receptor Agonism for Viability (AID 2283782);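 also: hit means loss of impedance signal meaning reduced cell growth or viability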
# Procedure, shortened: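 Continuous-exposure impedance cell analysis uses T-47D cells in charcoal-stripped serum, eight 1:4 dilutions topping at 100 uM final, biological duplicate. Area under the growth curve at 80 h is fitted against DMSO baseline.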
# [5] = tested on: turtle Estrogen Receptor (ERa), gene 101933533; assay: ATG_trERa_XSP2: Attagene TRANS-FACTORIAL Multi-Species (XSP2) HepG2 Assay for turtle Estrogen Receptor (ERa) (AID 2283812);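 also: actives raise reporter signal above DMSO so AC50 reflects agonist activity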
# Procedure, shortened: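 Readout is reporter mRNA quantified by RT-PCR with capillary electrophoresis after 24 h compound exposure, increase relative to DMSO. Uses transiently transfected human HepG2 liver cells carrying a chimeric turtle ERa-Gal4 receptor driving GAL4-UAS reporters.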
# [6] = target: Estrogen receptor beta (Homo sapiens) (UniProt Q92731); assay: ATG_hERb_XSP2: Attagene TRANS-FACTORIAL Multi-Species (XSP2) HepG2 Assay for human Estrogen Receptor (ERb) (AID 2283813);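 also: actives raise reporter mRNA above DMSO so AC50 reflects agonist induction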
# Estrogen receptor beta (Homo sapiens), sequence (Q92731 whole entry, looked up, the tested form may be a part): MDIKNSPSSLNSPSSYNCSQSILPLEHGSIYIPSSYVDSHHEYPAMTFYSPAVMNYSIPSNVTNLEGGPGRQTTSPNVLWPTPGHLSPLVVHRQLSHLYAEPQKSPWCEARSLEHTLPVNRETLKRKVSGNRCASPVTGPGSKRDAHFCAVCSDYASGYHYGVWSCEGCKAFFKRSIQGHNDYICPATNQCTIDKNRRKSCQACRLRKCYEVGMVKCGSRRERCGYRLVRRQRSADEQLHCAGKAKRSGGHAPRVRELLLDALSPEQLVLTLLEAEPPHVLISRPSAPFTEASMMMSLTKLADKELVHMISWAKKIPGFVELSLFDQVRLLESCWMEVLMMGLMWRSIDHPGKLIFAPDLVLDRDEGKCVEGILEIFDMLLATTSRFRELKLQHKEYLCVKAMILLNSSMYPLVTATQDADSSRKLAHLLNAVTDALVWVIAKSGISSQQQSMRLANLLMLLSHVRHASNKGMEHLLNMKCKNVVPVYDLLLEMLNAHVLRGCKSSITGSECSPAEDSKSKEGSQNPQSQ
# Procedure, shortened: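 Transient TRANS reporter system in HepG2: after 24 h of chemical, RNA is reverse-transcribed, reporter cDNA amplified, FAM-labelled and sized by capillary electrophoresis. Induction of the human ERb-Gal4 reporter is measured relative to DMSO.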
# [7] = target: GAL4 Transcription Factor (Internal Marker), GAL4 (gene 855828) (UniProt P04386); assay: ATG_GAL4_XSP2: Attagene TRANS-FACTORIAL Multi-Species (XSP2) HepG2 Assay for GAL4 Transcription Factor (Internal Marker) (AID 2283814);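 also: GAL4 reporter mRNA background control in MRTU transfected cells not a receptor target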
# GAL4 Transcription Factor (Internal Marker), GAL4 (gene 855828), sequence (P04386 whole entry, looked up, the tested form may be a part): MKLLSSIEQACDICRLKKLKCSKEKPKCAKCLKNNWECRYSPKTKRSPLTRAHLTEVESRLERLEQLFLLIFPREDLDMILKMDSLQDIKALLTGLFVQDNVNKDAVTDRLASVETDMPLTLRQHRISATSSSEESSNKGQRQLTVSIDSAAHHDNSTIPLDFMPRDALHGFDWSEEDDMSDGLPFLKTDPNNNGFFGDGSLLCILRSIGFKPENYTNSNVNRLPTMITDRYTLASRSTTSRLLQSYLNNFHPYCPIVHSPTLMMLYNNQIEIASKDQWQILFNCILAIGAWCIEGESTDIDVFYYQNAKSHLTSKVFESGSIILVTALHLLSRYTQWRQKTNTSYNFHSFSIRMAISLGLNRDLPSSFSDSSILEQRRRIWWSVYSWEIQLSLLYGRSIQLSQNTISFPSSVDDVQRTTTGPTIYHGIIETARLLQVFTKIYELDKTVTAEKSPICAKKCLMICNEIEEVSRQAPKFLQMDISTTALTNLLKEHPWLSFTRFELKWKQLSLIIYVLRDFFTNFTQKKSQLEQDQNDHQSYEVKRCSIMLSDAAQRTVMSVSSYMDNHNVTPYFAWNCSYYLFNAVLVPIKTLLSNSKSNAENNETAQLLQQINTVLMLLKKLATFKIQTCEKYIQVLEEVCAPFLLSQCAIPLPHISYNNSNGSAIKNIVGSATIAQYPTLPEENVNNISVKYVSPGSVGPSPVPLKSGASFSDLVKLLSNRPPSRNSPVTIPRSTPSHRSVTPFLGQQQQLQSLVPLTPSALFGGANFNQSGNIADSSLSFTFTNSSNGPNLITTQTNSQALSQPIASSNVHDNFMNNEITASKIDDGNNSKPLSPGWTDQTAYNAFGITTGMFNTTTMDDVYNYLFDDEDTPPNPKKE
# Procedure, shortened: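 Background-control readout: gain-of-signal fitted against DMSO. After 24 h exposure of transfected HepG2 (MRTU, GAL4-UAS reporters; 3 nM 6-alpha-fluorotestosterone, 1.5 nM norgestrel present), transcripts quantified by RT-PCR and capillary electrophoresis fluorescence.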
# [8] = tested on: turtle Androgen Receptor (AR), gene 101947425; assay: ATG_trAR_XSP2: Attagene TRANS-FACTORIAL Multi-Species (XSP2) HepG2 Assay for turtle Androgen Receptor (AR) (AID 2283815);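 also: reporter mRNA from a Gal4 chimera of turtle AR measured by RT-PCR; potency for gain of reporter signal meaning activation above DMSO baseline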
# Procedure, shortened: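 Reporter transcripts were quantified via RT-PCR and capillary electrophoresis and fitted upward against DMSO. Transiently transfected human HepG2 cells carrying NR-Gal4 chimeras were exposed 24 h, with 3 nM 6-alpha-fluorotestosterone plus 1.5 nM norgestrel added.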
# [9] = target: zebrafish Estrogen Receptor (ER1), esr1 (gene 259252) (UniProt P57717); assay: ATG_zfER1_XSP2: Attagene TRANS-FACTORIAL Multi-Species (XSP2) HepG2 Assay for zebrafish Estrogen Receptor (ER1) (AID 2283816)
# zebrafish Estrogen Receptor (ER1), esr1 (gene 259252), sequence (P57717 whole entry, looked up, the tested form may be a part): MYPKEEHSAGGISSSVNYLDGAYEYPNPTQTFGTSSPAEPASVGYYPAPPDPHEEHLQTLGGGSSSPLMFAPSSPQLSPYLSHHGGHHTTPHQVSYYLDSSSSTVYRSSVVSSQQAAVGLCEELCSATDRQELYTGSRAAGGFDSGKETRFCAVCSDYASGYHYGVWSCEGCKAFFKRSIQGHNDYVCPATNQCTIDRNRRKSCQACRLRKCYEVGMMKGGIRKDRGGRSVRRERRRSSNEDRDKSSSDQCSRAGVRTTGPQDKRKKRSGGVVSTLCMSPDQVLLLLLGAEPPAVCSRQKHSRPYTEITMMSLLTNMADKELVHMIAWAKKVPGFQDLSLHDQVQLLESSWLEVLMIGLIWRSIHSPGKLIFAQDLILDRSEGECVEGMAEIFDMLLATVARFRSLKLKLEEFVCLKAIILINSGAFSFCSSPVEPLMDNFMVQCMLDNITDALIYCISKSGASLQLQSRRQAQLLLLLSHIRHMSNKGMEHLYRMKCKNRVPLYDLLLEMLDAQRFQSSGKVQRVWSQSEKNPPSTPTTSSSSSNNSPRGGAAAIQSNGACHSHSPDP
# Procedure, shortened: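 After 24 h compound exposure, RNA from transfected HepG2 cells was reverse-transcribed and reporter transcripts resolved by capillary electrophoresis. The TRANS format reads exogenous zebrafish ER1-Gal4 chimera activity on GAL4-UAS elements; gain of signal against DMSO.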
# [10] = target: chicken Estrogen Receptor (ERa), ESR1 (gene 396099) (UniProt P06212); assay: ATG_chERa_XSP2: Attagene TRANS-FACTORIAL Multi-Species (XSP2) HepG2 Assay for chicken Estrogen Receptor (ERa) (AID 2283817);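 also: actives raise reporter signal above DMSO so AC50 reflects ER activation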
# chicken Estrogen Receptor (ERa), ESR1 (gene 396099), sequence (P06212 whole entry, looked up, the tested form may be a part): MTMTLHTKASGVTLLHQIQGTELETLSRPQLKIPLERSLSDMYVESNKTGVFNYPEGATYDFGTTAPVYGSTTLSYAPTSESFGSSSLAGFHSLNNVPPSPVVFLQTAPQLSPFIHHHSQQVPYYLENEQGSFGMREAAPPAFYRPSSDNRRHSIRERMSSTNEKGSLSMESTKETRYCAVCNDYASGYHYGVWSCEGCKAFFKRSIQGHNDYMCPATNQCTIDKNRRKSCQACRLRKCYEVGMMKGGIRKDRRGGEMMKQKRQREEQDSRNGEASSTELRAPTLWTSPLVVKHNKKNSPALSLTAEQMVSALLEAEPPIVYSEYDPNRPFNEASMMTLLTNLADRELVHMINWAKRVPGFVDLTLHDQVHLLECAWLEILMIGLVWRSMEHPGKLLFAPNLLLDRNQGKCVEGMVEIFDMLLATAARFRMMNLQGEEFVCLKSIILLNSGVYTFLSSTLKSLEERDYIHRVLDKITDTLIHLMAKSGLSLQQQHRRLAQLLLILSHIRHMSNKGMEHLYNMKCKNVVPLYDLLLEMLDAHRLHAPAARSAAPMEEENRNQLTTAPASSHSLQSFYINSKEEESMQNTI
# Procedure, shortened: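 Exogenous chicken ERa-Gal4 chimera activity was assessed in transfected human liver HepG2 cells after 24 h of treatment. Induced reporter mRNA was quantified fluorescently by capillary electrophoresis, with DMSO as baseline.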
# [11] = tested on: zebrafish Estrogen Receptor (ER2a), gene 317734; assay: ATG_zfER2a_XSP2: Attagene TRANS-FACTORIAL Multi-Species (XSP2) HepG2 Assay for zebrafish Estrogen Receptor (ER2a) (AID 2283818);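 also: hits raise reporter mRNA so AC50 reflects activation of zebrafish ER2a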
# Procedure, shortened: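 Multiplexed trans-reporter readout: RT-PCR then capillary electrophoresis of reporter transcripts after 24 h compound treatment. Human HepG2 carries transfected zebrafish ER2a-Gal4 chimera; 3 nM 6-alpha-fluorotestosterone plus 1.5 nM norgestrel present. Induction scored against DMSO.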
# [12] = tested on: Thyroperoxidase (TPO), gene 445522; assay: CCTE_Simmons_GUA_TPO: CCTE's Guaiacol Assay for Thyroperoxidase (TPO) Inhibition, Simmons Lab (AID 2283750)
# Procedure, shortened: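 Porcine thyroid microsomes (25 ug) in 200mM potassium phosphate, preincubated 30 s at 37C with compound (8 concentrations, 5 nM–87.5 uM) and 35mM guaiacol; 1mM H2O2 starts reaction. Absorbance change at 450nm over first 80 s; loss of signal versus DMSO, three replicates.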
# [13] = target: Luciferin 4-monooxygenase (Photinus pyralis) (UniProt P08659); assay: CCTE_Simmons_QuantiLum_inhib_2: CCTE's Firefly Luciferase Inhibition Assay, Simmons Lab (AID 2283767);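 as to AC50: potency for inhibitors that lower luciferase luminescence relative to DMSO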
# Luciferin 4-monooxygenase (Photinus pyralis), sequence (P08659 whole entry, looked up): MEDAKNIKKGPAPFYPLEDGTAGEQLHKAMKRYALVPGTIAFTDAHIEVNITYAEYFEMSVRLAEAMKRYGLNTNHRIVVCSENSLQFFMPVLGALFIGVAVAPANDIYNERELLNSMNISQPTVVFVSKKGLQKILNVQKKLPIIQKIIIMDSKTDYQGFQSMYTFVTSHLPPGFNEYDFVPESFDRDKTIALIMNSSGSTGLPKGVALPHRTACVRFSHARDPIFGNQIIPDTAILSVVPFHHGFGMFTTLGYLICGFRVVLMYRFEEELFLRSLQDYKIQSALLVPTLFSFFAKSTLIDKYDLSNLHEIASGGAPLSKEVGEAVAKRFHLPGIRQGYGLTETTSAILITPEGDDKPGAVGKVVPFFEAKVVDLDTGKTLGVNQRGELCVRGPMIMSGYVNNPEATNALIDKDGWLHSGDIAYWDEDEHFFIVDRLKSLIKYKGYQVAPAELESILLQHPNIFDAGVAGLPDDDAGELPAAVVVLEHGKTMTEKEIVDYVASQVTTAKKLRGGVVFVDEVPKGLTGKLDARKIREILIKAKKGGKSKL
# Procedure, shortened: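 Eight test concentrations, 5 nM up to 87.5 uM final, preincubated 30min at 37C in the dark with purified luciferase (0.5% DMSO final). Detection reagent (150uM D-luciferin, 147uM dATP, 75uM CoA, pH 7.8) injected per well before kinetic luminescence read; three replicates.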
# [14] = STM_H9_NormalizedViability: Cytotoxicity Assessment at 120 hours in the Stemina devTOX quickPredict H9 human embryonic stem cell (hESC)-based Assay (AID 2283784)
# Procedure, shortened: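 Viability endpoint: background-corrected CellTiter-Fluor RFU expressed relative to the 0.1% DMSO mean on each plate. Undifferentiated H9 cells were treated with daily re-dosing and media change, and loss of signal was fitted.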
# AR (gene 367) = AR (gene 367) (UniProt P10275); assay: ACEA_AR_agonist_80hr: ACEA Biosciences xCELLigence Real-Time Cell Analysis on Androgen Receptor Agonism for Proliferation (AID 2283783);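 also: hits increase impedance growth signal above DMSO baseline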
# AR (gene 367), sequence (P10275 whole entry, looked up): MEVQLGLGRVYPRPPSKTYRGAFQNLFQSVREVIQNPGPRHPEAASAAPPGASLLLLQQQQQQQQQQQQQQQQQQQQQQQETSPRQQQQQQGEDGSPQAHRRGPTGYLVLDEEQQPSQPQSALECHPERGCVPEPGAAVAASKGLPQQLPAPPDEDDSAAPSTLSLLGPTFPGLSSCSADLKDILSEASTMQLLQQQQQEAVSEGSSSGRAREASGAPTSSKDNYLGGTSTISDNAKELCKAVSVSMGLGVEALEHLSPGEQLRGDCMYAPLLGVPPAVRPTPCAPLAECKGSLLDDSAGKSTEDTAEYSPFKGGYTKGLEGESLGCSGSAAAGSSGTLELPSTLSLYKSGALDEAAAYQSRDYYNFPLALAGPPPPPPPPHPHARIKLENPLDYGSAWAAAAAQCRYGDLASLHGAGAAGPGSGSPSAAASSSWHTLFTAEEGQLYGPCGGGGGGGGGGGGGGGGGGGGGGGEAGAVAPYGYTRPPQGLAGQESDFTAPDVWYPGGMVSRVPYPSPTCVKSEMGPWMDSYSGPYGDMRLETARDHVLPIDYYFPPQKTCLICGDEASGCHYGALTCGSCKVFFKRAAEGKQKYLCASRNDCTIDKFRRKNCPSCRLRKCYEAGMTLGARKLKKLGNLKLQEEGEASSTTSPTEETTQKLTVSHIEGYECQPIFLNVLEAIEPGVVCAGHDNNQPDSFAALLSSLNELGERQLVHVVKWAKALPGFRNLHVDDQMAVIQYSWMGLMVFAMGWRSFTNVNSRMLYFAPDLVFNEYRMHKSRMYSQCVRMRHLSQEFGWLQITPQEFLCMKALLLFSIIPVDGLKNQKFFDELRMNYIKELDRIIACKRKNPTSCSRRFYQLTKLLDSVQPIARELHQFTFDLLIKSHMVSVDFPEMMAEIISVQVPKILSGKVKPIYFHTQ
# Procedure, shortened: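 Real-time cell-growth kinetics were recorded by electrode impedance in 22Rv1 cells exposed to test chemicals up to 100 uM final; the 80 h timepoint served as the readout, fitted upward relative to DMSO controls, in biological duplicate.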
structure (smiles),measurement,setting,value
Oc1cc(Cl)c(Cl)cc1Cl,AC50,[1],32.1 µM (active)
same,AC50,[2],64.8 µM (active)
same,AC50,[3],71.8 µM (active)
same,outcome,[4],inactive
same,AC50,[5],13 µM (active) and 6.06 µM (active)
same,AC50,[6],20.3 µM (active)
same,outcome,[6],inactive
same,outcome,[7],inactive
same,AC50,[8],7.74 µM (active) and 2.23 µM (active)
same,outcome,[9],inactive
same,AC50,[10],29.9 µM (active)
same,outcome,[10],inactive
same,AC50,[11],21.9 µM (active)
same,outcome,[11],inactive
CN(C)C(=S)S,AC50,[1],0.00103 µM (active)
same,AC50,[12],250 µM (active)
same,outcome,[13],inactive
same,outcome,[2],inactive
same,outcome,[3],inactive
same,AC50,[14],29.2 µM (active)
O=C(NC(=O)c1c(F)cccc1F)Nc1ccc(Cl)cc1,outcome,[13],inactive
same,outcome,[3],inactive
same,outcome,[4],inactive
N#CS,outcome,[13],inactive
same,outcome,[2],inactive
same,outcome,[4],inactive
CC(C)O.CC(C)O.OCCN(CCO)CCO.OCCN(CCO)CCO.[Ti],outcome,[1],inactive
same,outcome,[2],inactive
same,outcome,[3],inactive
same,outcome,[14],inactive
CC(C)(C)c1ccccc1O,outcome,[1],inactive
same,outcome,[13],inactive
same,outcome,[2],inactive
same,outcome,[3],inactive
same,AC50,[4],81.5 µM (active)
Clc1cccc(Cl)c1,outcome,[1],inactive
same,outcome,[2],inactive
same,outcome,[3],inactive
same,outcome,[4],inactive
O=c1[nH]c(=O)n(Cl)c(=O)n1Cl,outcome,[13],inactive
same,outcome,[2],inactive
same,outcome,[3],inactive
same,outcome,[4],inactive
COc1ccc(N)cc1,outcome,[13],inactive
same,outcome,[2],inactive
same,outcome,[3],inactive
same,AC50,[4],52 µM (active)
same,outcome,[4],inactive
CCCSP(=S)(OCC)Oc1ccc(SC)cc1 (stereo not drawn),outcome,[13],inactive
same,outcome,[2],inactive
same,outcome,[4],inactive
N#CCC#N,outcome,[13],inactive
same,outcome,[2],inactive
same,outcome,[3],inactive
same,outcome,[4],inactive
same,outcome,AR (gene 367),inactive
O=C(O)C1(c2ccc3c(c2)OC[C@H](Cc2ccc(-c4ccccc4)cc2)[C@H]3O)CCCC1,outcome,[1],inactive
same,AC50,[13],85.2 µM (active)
same,AC50,[2],34.6 µM (active)
same,outcome,[3],inactive
same,AC50,[4],78.3 µM (active)
Oc1c(Br)cc(Br)cc1Br,outcome,[3],inactive
same,outcome,[4],inactive
CCC[CH2][Sn]([Cl])([Cl])[CH2]CCC,AC50,[2],4.16 µM (active)
same,AC50,[3],3.75 µM (active)
same,AC50,[4],1.09 µM (active)
CC(C)N(C(=O)CCl)c1ccccc1,AC50,[2],24.2 µM (active)
same,AC50,[3],16.6 µM (active)
same,AC50,[4],18.5 µM (active)
same,outcome,AR (gene 367),inactive
OCCCCO,outcome,[2],inactive
O=[N+]([O-])c1ccccc1O,outcome,[2],inactive
same,outcome,[4],inactive
CCCCCCCCCCCCN(C)C,outcome,[2],inactive
same,outcome,[3],inactive
same,outcome,[4],inactive
Cc1cc(Cl)ccc1OC(C)C(=O)O (stereo not drawn),outcome,[2],inactive
same,outcome,[4],inactive
